Measurements from the supplement of paper PMC10077471.
In all, about 1,900 compounds were measured (“excess over highest single agent (ExcessHSA) synergy score, 6x6 matrix”: median about -83, lowest 2% from about -370 on). Many of the other results were omitted from the sample, so the lowest values are more common in it than they were.

tested on: NCI-H446; test: excess over highest single agent (ExcessHSA) synergy score, 6x6 matrix; higher = less synergy (more negative = stronger synergy); conditions: 72 h; CellTiter-Glo viability

| SMILES | excess over highest single agent |
| --- | --- |
| Cc1nc(Nc2n[nH]c3c2CN(C(=O)N[C@H](CN(C)C)c2ccccc2)C3(C)C)c2sccc2n1 + Cc1sc2c(c1C)C(c1ccc(Cl)cc1)=N[C@@H](CC(=O)OC(C)(C)C)c1nnc(C)n1-2 [NCGC00250412-19] | -503 |
| N#CN=C(NCCCCCCOc1ccc(Cl)cc1)Nc1ccncc1 + Cc1sc2c(c1C)C(c1ccc(Cl)cc1)=N[C@@H](CC(=O)OC(C)(C)C)c1nnc(C)n1-2 [NCGC00250412-19] | -32.9 |
| CN(CC(=O)N(Cc1ccc(C2CCCCC2)cc1)c1ccc(C(=O)O)c(O)c1)S(=O)(=O)c1c(F)c(F)c(F)c(F)c1F + Cc1sc2c(c1C)C(c1ccc(Cl)cc1)=N[C@@H](CC(=O)OC(C)(C)C)c1nnc(C)n1-2 [NCGC00250412-19] | -91.4 |
| C/C=C(/C)C(=O)O[C@H]1C(C)=C[C@]23C(=O)[C@@H](C=C(CO)[C@@H](O)[C@]12O)[C@H]1[C@@H](C[C@H]3C)C1(C)C + Cc1sc2c(c1C)C(c1ccc(Cl)cc1)=N[C@@H](CC(=O)OC(C)(C)C)c1nnc(C)n1-2 [NCGC00250412-19] | 104 |
| Cc1cnc(Nc2cccc(CN3CCOCC3)c2)nc1Nc1cccc(S(=O)(=O)NC(C)(C)C)c1 + Cc1sc2c(c1C)C(c1ccc(Cl)cc1)=N[C@@H](CC(=O)OC(C)(C)C)c1nnc(C)n1-2 [NCGC00250412-19] | 108 |
| Cc1c(CN2CCN(C(=O)[C@H](C)O)CC2)sc2c(N3CCOCC3)nc(-c3cnc(N)nc3)nc12 + Cc1sc2c(c1C)C(c1ccc(Cl)cc1)=N[C@@H](CC(=O)OC(C)(C)C)c1nnc(C)n1-2 [NCGC00250412-19] | -434 |
| CN[C@H]1CCc2cc(OC)c(OC)c(OC)c2-c2ccc(OC)c(=O)cc21 + Cc1sc2c(c1C)C(c1ccc(Cl)cc1)=N[C@@H](CC(=O)OC(C)(C)C)c1nnc(C)n1-2 [NCGC00250412-19] | -167 |
| N[C@@H](Cc1ccc(O)c(O)c1)C(=O)O + Cc1sc2c(c1C)C(c1ccc(Cl)cc1)=N[C@@H](CC(=O)OC(C)(C)C)c1nnc(C)n1-2 [NCGC00250412-19] | 57.6 |
| COc1cccc2nc(-c3cccs3)nc(NN3C(=O)C=C(C)C3=O)c12 + Cc1sc2c(c1C)C(c1ccc(Cl)cc1)=N[C@@H](CC(=O)OC(C)(C)C)c1nnc(C)n1-2 [NCGC00250412-19] | -408 |
| O=C(O)C(O)Cc1ccc(O)c(O)c1 (centres undefined) + Cc1sc2c(c1C)C(c1ccc(Cl)cc1)=N[C@@H](CC(=O)OC(C)(C)C)c1nnc(C)n1-2 [NCGC00250412-19] | -9.7 |
| CO[C@H]1[C@H](O)[C@@H](O)[C@H](n2c3c(Cl)cccc3c3c4c(c5c6cccc(Cl)c6[nH]c5c32)C(=O)NC4=O)O[C@@H]1CO + Cc1sc2c(c1C)C(c1ccc(Cl)cc1)=N[C@@H](CC(=O)OC(C)(C)C)c1nnc(C)n1-2 [NCGC00250412-19] | -234 |
| C[C@@H](N)c1ccc(C(=O)Nc2ccnc3[nH]ccc23)cc1 + Cc1sc2c(c1C)C(c1ccc(Cl)cc1)=N[C@@H](CC(=O)OC(C)(C)C)c1nnc(C)n1-2 [NCGC00250412-19] | 125 |
| CC(=O)Nc1sc2c(c1-c1nc3ccccc3s1)CNC2 + Cc1sc2c(c1C)C(c1ccc(Cl)cc1)=N[C@@H](CC(=O)OC(C)(C)C)c1nnc(C)n1-2 [NCGC00250412-19] | 354 |
| CNC(=O)c1c(-c2ccc(F)cc2)oc2cc(N(CCO)S(C)(=O)=O)c(C3CC3)cc12 + Cc1sc2c(c1C)C(c1ccc(Cl)cc1)=N[C@@H](CC(=O)OC(C)(C)C)c1nnc(C)n1-2 [NCGC00250412-19] | -113 |
| COc1cc(OC)c(NC(=O)Nc2cc(C)on2)cc1Cl + Cc1sc2c(c1C)C(c1ccc(Cl)cc1)=N[C@@H](CC(=O)OC(C)(C)C)c1nnc(C)n1-2 [NCGC00250412-19] | -142 |
| Clc1cccc(-n2nnnc2NCc2ccccc2Oc2ccccn2)c1Cl + Cc1sc2c(c1C)C(c1ccc(Cl)cc1)=N[C@@H](CC(=O)OC(C)(C)C)c1nnc(C)n1-2 [NCGC00250412-19] | -103 |
| Cn1cc(C2=C(c3c4n(c5ccccc35)CCC(CN)C4)C(=O)NC2=O)c2ccccc21 (centres undefined) + Cc1sc2c(c1C)C(c1ccc(Cl)cc1)=N[C@@H](CC(=O)OC(C)(C)C)c1nnc(C)n1-2 [NCGC00250412-19] | -42.8 |
| O=C(Nc1cccc(Nc2ncc(Br)c(NCCc3cnc[nH]3)n2)c1)N1CCCC1 + Cc1sc2c(c1C)C(c1ccc(Cl)cc1)=N[C@@H](CC(=O)OC(C)(C)C)c1nnc(C)n1-2 [NCGC00250412-19] | -166 |
| CC(C)(O)c1cc2nc(-c3cnc(N)nc3)nc(N3CCOCC3)c2s1 + Cc1sc2c(c1C)C(c1ccc(Cl)cc1)=N[C@@H](CC(=O)OC(C)(C)C)c1nnc(C)n1-2 [NCGC00250412-19] | -253 |
| Oc1ccc(-c2ccc(-c3cc(Nc4cccc(CNC5CC5)c4)n[nH]3)cc2)c(O)c1 + Cc1sc2c(c1C)C(c1ccc(Cl)cc1)=N[C@@H](CC(=O)OC(C)(C)C)c1nnc(C)n1-2 [NCGC00250412-19] | 79.8 |
| C[C@H](Cc1ccc(O)c(O)c1)[C@@H](C)Cc1ccc(O)c(O)c1 + Cc1sc2c(c1C)C(c1ccc(Cl)cc1)=N[C@@H](CC(=O)OC(C)(C)C)c1nnc(C)n1-2 [NCGC00250412-19] | -373 |
| COC1=C(OC)C(=O)C(C/C=C(\C)CC/C=C(\C)CC/C=C(\C)CC/C=C(\C)CC/C=C(\C)CC/C=C(\C)CC/C=C(\C)CC/C=C(\C)CC/C=C(\C)CCC=C(C)C)=C(C)C1=O + Cc1sc2c(c1C)C(c1ccc(Cl)cc1)=N[C@@H](CC(=O)OC(C)(C)C)c1nnc(C)n1-2 [NCGC00250412-19] | -97.2 |
| Cc1ccc(-c2ncn(-c3ccc(Nc4nccc(-c5cccc(N6CCOCC6)c5)n4)cc3)n2)cn1 + Cc1sc2c(c1C)C(c1ccc(Cl)cc1)=N[C@@H](CC(=O)OC(C)(C)C)c1nnc(C)n1-2 [NCGC00250412-19] | -78.7 |
| Cc1c(CN2CCN(S(C)(=O)=O)CC2)sc2c(N3CCOCC3)nc(-c3cnc(N)nc3)nc12 + Cc1sc2c(c1C)C(c1ccc(Cl)cc1)=N[C@@H](CC(=O)OC(C)(C)C)c1nnc(C)n1-2 [NCGC00250412-19] | -334 |
